This is an account of results in PubChem BioAssay AID743395 (Broad Institute, 2014).

About 480 (40%) of roughly 1,200 compounds were called active. How the calls were made is not given here. The set was probably picked from earlier hits. A selection follows. Results with a measured potency or affinity are listed apart.

This test is described as follows: viability loss in human hepatoma cells – cell-based, CellTiter-Glo luminescence, cherry-pick, set 2, cytotoxicity control, dose response (AID 743395). The conditions noted are these: HepG2 viability, CellTiter-Glo ATP luminescence, 72 h; series mostly up to 26 µM. (ATP-based viability assays read luminescence as a measure of living cells.)
On to `COc1ccc(CCC(=O)N2CCN(S(=O)(=O)c3ccc(OC(F)(F)F)cc3)CC2)cc1`, for which the outcome was inactive.

With `CCS(=O)(=O)N1CC(=O)N2[C@H](C1)[C@@H](c1ccc(C#CCC(C)C)cc1)[C@@H]2CO`, the result was inactive.

With `CCS(=O)(=O)N1CC(=O)N2[C@H](CO)[C@@H](c3ccc(C#CCC(C)C)cc3)[C@@H]2C1`, the compound was classed as inactive.

`CS(=O)(=O)N1CC(=O)N2[C@H](C1)[C@H](c1ccc(C#Cc3ccc(F)cc3)cc1)[C@@H]2CO`: the compound was called inactive.

For `COc1ccccc1N1CCN(/N=C/C=C\c2ccccc2[N+](=O)[O-])CC1`, the result was inactive.

With `COc1cc(SC)ccc1C(=O)N1CCN(c2ccccc2OC)CC1`, the result was inactive.

Regarding `Cc1ccc(C(=O)NCC(=O)OCC(=O)NC(C)c2ccccc2)s1` (stereo unspecified), the compound was called inactive.

`C[C@@H]1CN([C@H](C)CO)C(=O)c2cc(NC(=O)Cc3cn(C)c4ccccc34)ccc2O[C@@H]1CN(C)Cc1ccc(Cl)c(Cl)c1`: the call was inactive.

As for `C[C@@H]1CN([C@@H](C)CO)C(=O)Cc2cc(N(C)C)ccc2O[C@@H]1CN(C)Cc1ccccc1`, the compound was classed as inactive.

For `C[C@@H]1CN([C@@H](C)CO)C(=O)Cc2cc(NC(=O)Nc3ccc(C(F)(F)F)cc3)ccc2O[C@H]1CN(C)C(=O)Nc1ccccc1`, the call was inactive.

For `C[C@@H]1CN([C@@H](C)CO)C(=O)c2cc(NC(=O)Nc3cccc4ccccc34)ccc2O[C@@H](C)CCCCO[C@@H]1CN(C)Cc1ccc2c(c1)OCO2`, the compound was called inactive.

On to `C[C@H](CO)N1C[C@H](C)[C@H](CN(C)Cc2ccc(Cl)c(Cl)c2)Oc2ccc(NC(=O)C3CCCCC3)cc2CC1=O`, for which the compound was classed as inactive.

`C[C@H]1CCCCO[C@H](CN(C)C(=O)Cc2ccccc2)[C@@H](C)CN([C@@H](C)CO)C(=O)c2cc(N(C)C)ccc2O1`: the compound was classed as inactive.

Turning to `C[C@@H]1CN([C@@H](C)CO)C(=O)c2cccc(NC(=O)Nc3ccc4c(c3)OCO4)c2O[C@H]1CN(C)S(=O)(=O)c1ccccc1`, the compound was called inactive.

Consider `CCNC(=O)C1CCCN(C(=O)c2cc(F)ccc2C)CC1` (stereo unspecified), for which the compound was called inactive.

Regarding `CCNC(=O)C1(C)CCN(C(=O)c2cc(F)ccc2C)C1` (stereo unspecified), the compound was classed as inactive.

As to `Cc1cccc(CC(=O)Nc2cccnc2)c1`, the compound was classed as inactive.

On to `CN1c2ccc(-c3ccc(C#N)cc3)cc2[C@H]2[C@H](CCN2S(=O)(=O)c2cccc(F)c2)[C@H]1CO`, for which the compound was called inactive.

In the case of `CN1c2ccc(-c3ccc(C#N)cc3)cc2[C@H]2[C@H](CCN2S(=O)(=O)c2cccc(F)c2)[C@@H]1CO`, the result was inactive.

For `O=C(O)C1=C[C@@H](O)[C@@H](O)[C@H](O)C1`, the outcome was inactive.

Take `COc1ccc(C(=O)Nc2ccccc2C(=O)Nc2ccccc2)cc1`: the outcome was inactive.

As to `CCOCCOC(=O)COC(=O)c1ccccc1NC(=O)c1ccccc1`, the result was inactive.

In the case of `COc1ccc(C(=O)c2cc(OC)c(OC)c(OC)c2)cc1OC`, the outcome was inactive.

With `Cc1nc(NCc2cccnc2)c2c3c(sc2n1)CCCC3`, the compound was classed as inactive.

With `COc1ccc(-c2cc(=O)c3c(O)cc(O)cc3o2)cc1`, the outcome was inactive.

Turning to `Cn1cccc1/C=C1\SC(=Nc2ccc(O)cc2)NC1=O`, the compound was classed as inactive.

For `O=C1NC(=Nc2cccnc2)S/C1=C/c1ccc(F)cc1`, the compound was classed as inactive.

Regarding `C=CC[C@@H](CC(=O)N(CCO)Cc1ccccc1)C(=O)N[C@H](COC(=O)[C@H](CC=C)CC(=O)OC(C)(C)C)Cc1c[nH]c2ccccc12`, the compound was called inactive.

As for `CCCNC(=O)N1[C@H](C#N)[C@H](c2ccc(C#Cc3ccc(F)cc3)cc2)[C@@H]1CO`, the call was inactive.

As to `CC(C)CC#Cc1ccc([C@H]2[C@H](CO)N3C(=O)CN(C(=O)Nc4cc(F)ccc4F)C[C@@H]23)cc1`, the result was inactive.

Consider `O=C(Nc1cc(F)ccc1F)N1CC(=O)N2[C@@H](CO)[C@H](c3ccc(C#CC4CCCCC4)cc3)[C@@H]2C1`, for which the outcome was inactive.

For the compound `CCCC#Cc1ccc([C@H]2[C@H](CO)N3C(=O)CN(C(=O)Nc4cc(F)ccc4F)C[C@@H]23)cc1`, the result was inactive.

Consider `Cc1ccc(-c2cccc(CN3CCN(C(C)C)C(CCO)C3)c2)o1` (stereo unspecified), for which the compound was classed as inactive.

Take `COc1cc(-c2noc(C)c2C#Cc2ccccn2)cc(OC)c1OC`: the compound was classed as inactive.

As to `COc1cc(-c2noc(C)c2C#Cc2ccsc2)cc(OC)c1OC`, the compound was called inactive.

Consider `CCN1CCCC(OC(=O)c2cc(-c3ccccc3Cl)nc3ccccc23)C1` (stereo unspecified), for which the compound was called inactive.

In the case of `O=C(CCC(=O)N1CCOc2ccc(Cl)cc21)N1CCN(c2ccccn2)CC1`, the result was inactive.

For the compound `CCOc1ccc(-c2cc(C(=O)N/N=C/c3ccc(O)cc3)c3ccccc3n2)cc1`, the compound was classed as inactive.

In the case of `COC(=O)Cc1c(O)ccn(Cc2ccc(Cl)c(Cl)c2)c1=O`, the compound was classed as inactive.

As to `CN1C(=O)c2cc(NC(=O)c3ccc(Cl)cc3)ccc2OC[C@@H]2O[C@H](CC(=O)NCc3cccc(F)c3)CC[C@H]21`, the result was inactive.

Regarding `CCN(CC(=O)Nc1ccc(NC(C)=O)cc1)C(=O)c1ccc(N2CCC(C)CC2)c([N+](=O)[O-])c1`, the compound was called inactive.

With `Cc1c(CCC(=O)O)c(=O)oc2c(C)c(OCc3ccccc3Cl)ccc12`, the call was inactive.

`COc1ccc(C(C)=O)cc1CS(=O)(=O)CC(=O)NCCc1c[nH]c2ccccc12`: the outcome was inactive.

Turning to `O=C(CN(Cc1ccco1)Cc1ccco1)Nc1cc(S(=O)(=O)N2CCCCC2)ccc1Cl`, the call was inactive.

Regarding `Cc1c(OCC(=O)NCCN2CCOCC2)ccc2c3c(c(=O)oc12)CCC3`, the compound was classed as inactive.

Turning to `Oc1cc2c(cc1O)C(c1ccccc1)CNCC2` (stereo unspecified), the call was inactive.

In the case of `COc1ccc(OC)c(C2CC(c3ccccc3)=NN2C(=S)Nc2ccccc2)c1` (stereo unspecified), the outcome was inactive.

On to `CCOc1ccc(N(CC)C(=O)COc2cc(=O)n(C)c3ccccc23)cc1`, for which the compound was classed as inactive.

Turning to `CCOC(=O)c1c(C)[nH]c(C)c1C(=O)COC(=O)c1ccc([N+](=O)[O-])s1`, the compound was classed as inactive.

For `C/C=C/c1ccc([C@H]2[C@@H](CO)N(C(=O)COC)[C@@H]2CNC(=O)CC)cc1`, the compound was called inactive.

Take `Cc1cc(/C=N/NC(N)=S)c(O)c(/C=N/NC(N)=S)c1`: the compound was called inactive.

Consider `Cc1cc2c(cc1C)C(c1ccccc1OC(C)C)CC(=O)N2` (stereo unspecified), for which the result was inactive.

Consider `O=C(Nc1ccccc1)c1nc[nH]c1C(=O)Nc1ccccc1F`, for which the compound was called inactive.

With `CN(CC(=O)Nc1cccc(S(=O)(=O)N2CCCC2)c1)CC(=O)Nc1ccc(F)c(F)c1F`, the compound was classed as inactive.

With `COc1cccc(-c2cccc(-c3nc(C(=O)NCC(F)(F)F)cc4c3[C@H](CCO)N([S@@](=O)C(C)(C)C)C4)c2)c1`, the result was inactive.

On to `N#Cc1nc(NCC(F)F)nc(Nc2cc(F)cc(F)c2)n1`, for which the result was inactive.
